Test results taken from the supplement of paper PMC6089552.
The campaign covered roughly 3,200 compounds. About 300 (9.4%) showed activity. Many of the other results were omitted from the sample, so actives are more common in it than they were.

System: A673/TR/shEF
Assay: cell viability (LOESS-normalised, relative to median of negative controls) (log2 ratio); higher = more viable cells (less compound effect), active = hit call of the paper (over 3 MAD below the median)
Settings: treatment time: 72 h
In short: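 A673/TR/shEF Ewing sarcoma cells (1,500 per well, 384-well plates) were grown with or without doxycycline to induce EWS-FLI1 shRNA knockdown, starting 24 h before compounds. Library compounds at two or more concentrations, with DMSO controls, were added for three days. Cell viability was read by CellTiter-Glo luminescence on an Envision reader, then LOESS-corrected per plate, divided by the median of negative controls and log2-transformed. Hits were wells at least three median absolute deviations from the median of all screened wells.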

[1] = 0.25 µM, library screen: screen2, EWS-FLI1 expression: high (no doxycycline)
[2] = 0.25 µM, library screen: screen2, EWS-FLI1 expression: low (doxycycline-induced shRNA knockdown)
[3] = 2.5 µM, library screen: screen2, EWS-FLI1 expression: high (no doxycycline)
[4] = 2.5 µM, library screen: screen2, EWS-FLI1 expression: low (doxycycline-induced shRNA knockdown)
[5] = 0.25 µM, library screen: screen1, EWS-FLI1 expression: high (no doxycycline)
[6] = 0.25 µM, library screen: screen1, EWS-FLI1 expression: low (doxycycline-induced shRNA knockdown)
[7] = 2.5 µM, library screen: screen1, EWS-FLI1 expression: high (no doxycycline)
[8] = 2.5 µM, library screen: screen1, EWS-FLI1 expression: low (doxycycline-induced shRNA knockdown)
[9] = 0.103 µM, library screen: screen3, EWS-FLI1 expression: high (no doxycycline)
[10] = 0.103 µM, library screen: screen3, EWS-FLI1 expression: low (doxycycline-induced shRNA knockdown)
[11] = 0.308 µM, library screen: screen3, EWS-FLI1 expression: high (no doxycycline)
[12] = 0.308 µM, library screen: screen3, EWS-FLI1 expression: low (doxycycline-induced shRNA knockdown)
[13] = 0.926 µM, library screen: screen3, EWS-FLI1 expression: high (no doxycycline)
[14] = 0.926 µM, library screen: screen3, EWS-FLI1 expression: low (doxycycline-induced shRNA knockdown)
[15] = 2.8 µM, library screen: screen3, EWS-FLI1 expression: high (no doxycycline)
[16] = 2.8 µM, library screen: screen3, EWS-FLI1 expression: low (doxycycline-induced shRNA knockdown)
[17] = 8.3 µM, library screen: screen3, EWS-FLI1 expression: high (no doxycycline)
[18] = 8.3 µM, library screen: screen3, EWS-FLI1 expression: low (doxycycline-induced shRNA knockdown)
[19] = 25 µM, library screen: screen3, EWS-FLI1 expression: high (no doxycycline)
[20] = 25 µM, library screen: screen3, EWS-FLI1 expression: low (doxycycline-induced shRNA knockdown)

Measured: cell viability (log2)

OCC(O)C1NCC(O)C1O (configuration not stated)
inactive: [1] 0.0417 | [2] 0.103 | [3] 0.000766 | [4] 0.0189

Cc1cc(N)c2ccccc2[n+]1CCCCCCCCCC[n+]1c(C)cc(N)c2ccccc21
active: [7] -1.46 | [8] -0.54 | [3] -0.865 | [4] -0.463
inactive: [5] 0.139 | [6] 0.0436 | [1] 0.122 | [2] 0.0489

CC[C@H]1C(=O)OC[C@@H]1Cc1cccn1C
inactive: [5] 0.154 | [6] 0.0128 | [7] 0.143 | [8] 0.0953

CC12CCCC(O)(C1)C1CC(C)(C)C1CC2 (configuration not stated)
inactive: [5] 0.066 | [6] -0.02 | [7] 0.0972 | [8] 0.0732

Oc1ccc2c(c1)OC[C@H]1c3cc4c(cc3O[C@@H]21)OCO4
inactive: [5] 0.0543 | [6] -0.104 | [7] 0.119 | [8] 0.0894

Oc1ccc([C@@H]2Oc3ccc(O)cc3[C@@H]3CCC[C@@H]32)cc1
active: [19] -0.181
inactive: [9] -0.0128 | [10] 0.0648 | [11] -0.0264 | [12] -0.0313 | [13] -0.0384 | [14] 0.0122 | [15] -0.0259 | [16] 0.00446 | [17] -0.0456 | [18] 0.0022 | [20] -0.0464

Oc1ccc([C@H]2Oc3cc(O)cc(O)c3C[C@H]2O)cc1
inactive: [5] 0.0303 | [6] -0.000667 | [7] 0.0839 | [8] -0.00856

COc1cc(CN2CCN(Cc3cccc(OC)c3OC)CC2)c([N+](=O)[O-])cc1OC
inactive: [5] 0.00876 | [6] 0.0541 | [7] 0.119 | [8] -0.0278

CC1(C)OC(=O)CC(O)[C@@]2(C)C1CC(=O)[C@]1(C)C2CCC2(C)C(c3ccoc3)OC(=O)[C@H]3O[C@]321 (some centres not stated)
inactive: [5] 0.0277 | [6] 0.0481 | [7] 0.0671 | [8] 0.0691

C[C@]12CCC3c4ccc(OC(=O)CCC(=O)O)cc4CCC3C1CCC2=O (some centres not stated)
inactive: [5] 0.126 | [6] 0.0832 | [7] 0.102 | [8] 0.0823

C=C/C(C)=C\C[C@@H]1[C@@]2(C)CCCC(C)(C)[C@@H]2CC[C@@]1(C)O
inactive: [5] 0.0522 | [6] 0.0309 | [7] 0.126 | [8] 0.0611

C[C@]12CCC3c4ccc(OS(=O)(=O)O)cc4CCC3C1CC[C@H]2O (some centres not stated)
inactive: [5] 0.0646 | [6] 0.0512 | [7] 0.0988 | [8] 0.092

C[C@]12CC[C@@H]3c4ccc(O)cc4CC[C@H]3[C@@H]1CC[C@@H]2O
inactive: [9] 0.029 | [10] -0.00908 | [5] 0.122 | [6] 0.00576 | [1] 0.147 | [2] 0.0497 | [11] 0.101 | [12] 0.0915 | [13] 0.111 | [14] 0.0539 | [7] 0.0979 | [8] 0.0174 | [3] 0.0738 | [4] 0.0113 | [15] 0.127 | [16] 0.0786 | [17] 0.135 | [18] 0.0545 | [19] 0.166 | [20] 0.0719

COc1cc2c(cc1O)CC[C@@H]1[C@@H]2CC[C@]2(C)[C@@H](O)CC[C@@H]12
active: [19] -1.25 | [20] -0.177
inactive: [9] 0.0202 | [10] 0.0975 | [1] 0.11 | [2] 0.04 | [11] 0.0934 | [12] 0.0693 | [13] -0.0172 | [14] 0.0926 | [3] 0.0437 | [4] 0.0893 | [15] 0.045 | [16] 0.00908 | [17] -0.104 | [18] -0.0169

COc1ccccc1CN1CCN(Cc2ccc(OC)c(OC)c2)CC1
inactive: [5] 0.0157 | [6] 0.078 | [7] 0.0565 | [8] 0.0117

CC(C)(C)c1ccccc1OCC(O)CN1CCCCC1 (configuration not stated)
inactive: [5] 0.09 | [6] 0.0909 | [7] 0.176 | [8] 0.0864

CC(=O)Oc1ccc(-c2coc3cc(OC(C)=O)ccc3c2=O)cc1
inactive: [5] 0.152 | [6] 0.0716 | [7] 0.0709 | [8] 0.0455

CCOC(=O)C1(O)Oc2cc(OC)cc(OC)c2C(=O)C1c1ccccc1 (configuration not stated)
inactive: [5] 0.122 | [6] 0.103 | [7] 0.112 | [8] 0.086
